Results published in ChEMBL document CHEMBL2218924, “A broad activity screen in support of a chemogenomic map for kinase signalling research and drug discovery” (Biochem J, 2013).

What was measured:
[1] = biological target: T1, Ephrin type-A receptor 3 (Homo sapiens) (UniProt P29320); details: at 10 µM
T1 sequence (whole entry): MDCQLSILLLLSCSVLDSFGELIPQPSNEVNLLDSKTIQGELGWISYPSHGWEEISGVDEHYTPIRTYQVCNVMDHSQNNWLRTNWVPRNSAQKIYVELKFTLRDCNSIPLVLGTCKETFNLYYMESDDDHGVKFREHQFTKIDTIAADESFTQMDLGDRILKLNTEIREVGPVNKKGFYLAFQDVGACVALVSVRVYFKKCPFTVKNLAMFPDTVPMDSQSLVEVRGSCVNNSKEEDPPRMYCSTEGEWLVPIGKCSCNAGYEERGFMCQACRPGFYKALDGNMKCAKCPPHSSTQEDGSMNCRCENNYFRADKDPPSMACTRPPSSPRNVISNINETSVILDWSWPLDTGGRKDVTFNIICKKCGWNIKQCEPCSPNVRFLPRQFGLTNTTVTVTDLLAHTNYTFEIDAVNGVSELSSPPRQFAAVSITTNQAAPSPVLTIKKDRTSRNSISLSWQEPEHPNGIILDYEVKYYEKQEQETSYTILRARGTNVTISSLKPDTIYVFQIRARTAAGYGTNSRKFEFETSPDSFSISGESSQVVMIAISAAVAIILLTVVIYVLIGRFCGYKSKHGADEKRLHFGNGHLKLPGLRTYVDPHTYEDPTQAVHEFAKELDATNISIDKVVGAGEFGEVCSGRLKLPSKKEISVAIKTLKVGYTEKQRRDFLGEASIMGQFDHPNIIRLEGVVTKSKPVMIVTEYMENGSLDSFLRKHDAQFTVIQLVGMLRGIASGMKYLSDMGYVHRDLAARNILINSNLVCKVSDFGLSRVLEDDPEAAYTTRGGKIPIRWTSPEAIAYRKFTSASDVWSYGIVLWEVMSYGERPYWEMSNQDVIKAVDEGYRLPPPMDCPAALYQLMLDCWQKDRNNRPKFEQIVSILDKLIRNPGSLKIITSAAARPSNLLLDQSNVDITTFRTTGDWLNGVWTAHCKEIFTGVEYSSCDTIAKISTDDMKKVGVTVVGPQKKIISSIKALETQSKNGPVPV

[2] = biological target: Ephrin type-A receptor 4 (Homo sapiens) (UniProt P54764); details: at 10 µM
[3] = biological target: Ephrin type-A receptor 7 (Homo sapiens) (UniProt Q15375); details: at 1 µM
[4] = biological target: Ephrin type-A receptor 7 (Homo sapiens) (UniProt Q15375); details: at 10 µM
[5] = biological target: T2, Ephrin type-A receptor 8 (Homo sapiens) (UniProt P29322); details: at 1 µM
T2 sequence (whole entry): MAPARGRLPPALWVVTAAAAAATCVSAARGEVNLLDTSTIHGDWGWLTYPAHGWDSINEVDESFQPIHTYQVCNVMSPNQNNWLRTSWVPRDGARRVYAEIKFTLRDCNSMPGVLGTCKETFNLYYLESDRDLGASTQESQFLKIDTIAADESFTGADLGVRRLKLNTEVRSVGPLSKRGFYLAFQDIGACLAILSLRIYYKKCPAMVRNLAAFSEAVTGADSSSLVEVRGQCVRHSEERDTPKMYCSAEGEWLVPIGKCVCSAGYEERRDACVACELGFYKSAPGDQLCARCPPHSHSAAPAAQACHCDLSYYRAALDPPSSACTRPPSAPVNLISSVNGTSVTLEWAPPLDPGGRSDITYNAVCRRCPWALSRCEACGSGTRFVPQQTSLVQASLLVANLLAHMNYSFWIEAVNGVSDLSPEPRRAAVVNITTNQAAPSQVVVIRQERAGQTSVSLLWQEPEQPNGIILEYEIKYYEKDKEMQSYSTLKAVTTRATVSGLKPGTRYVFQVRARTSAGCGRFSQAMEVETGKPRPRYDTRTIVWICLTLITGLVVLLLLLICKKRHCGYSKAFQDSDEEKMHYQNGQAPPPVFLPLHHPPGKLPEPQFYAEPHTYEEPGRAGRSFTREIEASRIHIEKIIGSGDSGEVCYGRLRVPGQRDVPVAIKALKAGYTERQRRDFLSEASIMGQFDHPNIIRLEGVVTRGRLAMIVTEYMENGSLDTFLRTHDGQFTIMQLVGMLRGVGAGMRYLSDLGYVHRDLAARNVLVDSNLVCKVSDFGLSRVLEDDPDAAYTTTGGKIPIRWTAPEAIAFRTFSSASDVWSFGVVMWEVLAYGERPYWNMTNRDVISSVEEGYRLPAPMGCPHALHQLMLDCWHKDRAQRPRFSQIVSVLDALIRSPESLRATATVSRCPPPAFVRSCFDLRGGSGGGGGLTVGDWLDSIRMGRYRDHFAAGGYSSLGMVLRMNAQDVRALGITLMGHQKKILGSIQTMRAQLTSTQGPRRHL

[6] = biological target: T2, Ephrin type-A receptor 8 (Homo sapiens); details: at 10 µM
[7] = biological target: T3, Ephrin type-B receptor 1 (Homo sapiens) (UniProt P54762); details: at 1 µM
T3 sequence (whole entry): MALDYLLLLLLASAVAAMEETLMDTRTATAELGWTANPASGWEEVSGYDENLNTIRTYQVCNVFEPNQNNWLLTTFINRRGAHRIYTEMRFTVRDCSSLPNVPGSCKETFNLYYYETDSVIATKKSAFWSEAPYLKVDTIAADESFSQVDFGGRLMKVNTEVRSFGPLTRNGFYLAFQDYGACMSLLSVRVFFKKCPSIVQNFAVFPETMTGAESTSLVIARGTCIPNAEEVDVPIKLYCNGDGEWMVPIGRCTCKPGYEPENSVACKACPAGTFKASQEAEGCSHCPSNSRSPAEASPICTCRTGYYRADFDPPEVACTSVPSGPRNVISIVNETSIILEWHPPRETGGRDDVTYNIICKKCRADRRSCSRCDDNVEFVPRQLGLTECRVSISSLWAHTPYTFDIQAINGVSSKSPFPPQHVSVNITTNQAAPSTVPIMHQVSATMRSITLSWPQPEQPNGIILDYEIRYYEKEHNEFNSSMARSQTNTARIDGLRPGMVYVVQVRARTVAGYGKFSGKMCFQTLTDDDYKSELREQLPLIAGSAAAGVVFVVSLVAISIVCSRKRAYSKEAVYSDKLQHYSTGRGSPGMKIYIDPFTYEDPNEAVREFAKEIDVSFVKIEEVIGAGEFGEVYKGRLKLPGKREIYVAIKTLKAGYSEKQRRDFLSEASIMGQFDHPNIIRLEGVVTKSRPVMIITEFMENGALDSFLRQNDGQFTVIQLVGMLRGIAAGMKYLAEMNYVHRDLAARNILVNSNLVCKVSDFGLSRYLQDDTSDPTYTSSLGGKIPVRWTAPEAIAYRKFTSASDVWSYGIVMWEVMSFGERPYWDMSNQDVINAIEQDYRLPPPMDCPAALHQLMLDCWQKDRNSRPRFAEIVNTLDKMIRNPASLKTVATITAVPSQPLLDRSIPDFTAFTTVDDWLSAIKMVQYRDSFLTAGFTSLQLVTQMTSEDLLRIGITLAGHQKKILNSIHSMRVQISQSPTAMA

[8] = biological target: T3, Ephrin type-B receptor 1 (Homo sapiens); details: at 10 µM
[9] = biological target: T4, Ephrin type-B receptor 3 (Homo sapiens) (UniProt P54753); details: at 1 µM
T4 sequence (whole entry): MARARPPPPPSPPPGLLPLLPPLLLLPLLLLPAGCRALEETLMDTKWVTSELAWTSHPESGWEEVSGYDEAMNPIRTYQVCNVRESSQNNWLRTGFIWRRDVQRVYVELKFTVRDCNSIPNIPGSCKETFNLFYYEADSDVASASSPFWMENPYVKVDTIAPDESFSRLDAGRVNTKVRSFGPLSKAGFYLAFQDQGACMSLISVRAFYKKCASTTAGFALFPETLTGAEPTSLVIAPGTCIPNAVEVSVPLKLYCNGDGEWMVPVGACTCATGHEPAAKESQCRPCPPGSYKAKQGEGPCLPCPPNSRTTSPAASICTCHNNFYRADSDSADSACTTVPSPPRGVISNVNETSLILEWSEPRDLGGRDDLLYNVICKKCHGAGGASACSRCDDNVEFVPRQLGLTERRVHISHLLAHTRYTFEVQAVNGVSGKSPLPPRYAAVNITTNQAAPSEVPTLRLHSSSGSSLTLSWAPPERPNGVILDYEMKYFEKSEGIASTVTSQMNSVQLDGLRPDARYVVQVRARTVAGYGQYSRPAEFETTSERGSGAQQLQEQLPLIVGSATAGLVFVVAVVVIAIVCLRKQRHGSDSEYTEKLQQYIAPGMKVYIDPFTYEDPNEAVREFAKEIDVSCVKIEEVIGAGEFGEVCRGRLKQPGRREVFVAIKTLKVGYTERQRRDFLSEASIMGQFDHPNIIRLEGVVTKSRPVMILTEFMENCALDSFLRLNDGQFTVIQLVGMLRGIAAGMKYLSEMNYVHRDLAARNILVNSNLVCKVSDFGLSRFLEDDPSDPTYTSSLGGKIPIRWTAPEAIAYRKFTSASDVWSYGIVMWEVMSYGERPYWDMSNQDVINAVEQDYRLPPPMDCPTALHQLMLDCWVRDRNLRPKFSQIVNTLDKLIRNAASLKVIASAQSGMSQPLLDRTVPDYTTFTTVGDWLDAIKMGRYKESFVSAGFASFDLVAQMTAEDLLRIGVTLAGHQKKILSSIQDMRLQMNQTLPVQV

[10] = biological target: T4, Ephrin type-B receptor 3 (Homo sapiens); details: at 10 µM
[11] = biological target: T5, Ephrin type-B receptor 4 (Homo sapiens) (UniProt P54760); details: at 1 µM
T5 sequence (whole entry): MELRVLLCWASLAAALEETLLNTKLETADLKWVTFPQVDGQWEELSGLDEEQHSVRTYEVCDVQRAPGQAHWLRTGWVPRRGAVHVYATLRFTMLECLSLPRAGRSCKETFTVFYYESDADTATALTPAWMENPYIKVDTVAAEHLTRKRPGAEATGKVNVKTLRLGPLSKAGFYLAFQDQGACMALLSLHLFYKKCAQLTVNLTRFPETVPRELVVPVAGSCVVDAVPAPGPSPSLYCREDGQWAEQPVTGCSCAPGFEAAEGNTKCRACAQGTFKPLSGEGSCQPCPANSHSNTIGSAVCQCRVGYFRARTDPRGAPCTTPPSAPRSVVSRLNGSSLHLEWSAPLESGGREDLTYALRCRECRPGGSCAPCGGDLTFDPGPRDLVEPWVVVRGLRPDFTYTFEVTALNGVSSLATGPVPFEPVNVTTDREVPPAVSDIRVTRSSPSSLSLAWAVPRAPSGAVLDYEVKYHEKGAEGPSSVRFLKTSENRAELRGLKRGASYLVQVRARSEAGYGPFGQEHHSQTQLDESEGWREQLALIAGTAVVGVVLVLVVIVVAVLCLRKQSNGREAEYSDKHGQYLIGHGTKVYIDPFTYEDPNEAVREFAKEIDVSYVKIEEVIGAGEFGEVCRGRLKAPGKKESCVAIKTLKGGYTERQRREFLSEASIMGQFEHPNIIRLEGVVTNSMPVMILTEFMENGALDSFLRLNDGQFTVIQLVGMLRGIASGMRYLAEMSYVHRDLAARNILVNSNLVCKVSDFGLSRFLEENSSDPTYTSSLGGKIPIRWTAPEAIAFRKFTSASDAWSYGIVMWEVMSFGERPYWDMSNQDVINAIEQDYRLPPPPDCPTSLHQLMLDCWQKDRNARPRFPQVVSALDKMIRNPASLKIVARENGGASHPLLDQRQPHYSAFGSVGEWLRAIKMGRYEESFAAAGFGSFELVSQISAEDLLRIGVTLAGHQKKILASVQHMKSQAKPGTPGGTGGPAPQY

[12] = biological target: T5, Ephrin type-B receptor 4 (Homo sapiens); details: at 10 µM
[13] = biological target: Receptor tyrosine-protein kinase erbB-4 (Homo sapiens) (UniProt Q15303); details: at 1 µM
[14] = biological target: Receptor tyrosine-protein kinase erbB-4 (Homo sapiens) (UniProt Q15303); details: at 10 µM
[15] = biological target: Focal adhesion kinase 1 (Homo sapiens) (UniProt Q05397); details: at 1 µM
Sequence of Focal adhesion kinase 1 (Homo sapiens) (Q05397 2-1052 limits assumed): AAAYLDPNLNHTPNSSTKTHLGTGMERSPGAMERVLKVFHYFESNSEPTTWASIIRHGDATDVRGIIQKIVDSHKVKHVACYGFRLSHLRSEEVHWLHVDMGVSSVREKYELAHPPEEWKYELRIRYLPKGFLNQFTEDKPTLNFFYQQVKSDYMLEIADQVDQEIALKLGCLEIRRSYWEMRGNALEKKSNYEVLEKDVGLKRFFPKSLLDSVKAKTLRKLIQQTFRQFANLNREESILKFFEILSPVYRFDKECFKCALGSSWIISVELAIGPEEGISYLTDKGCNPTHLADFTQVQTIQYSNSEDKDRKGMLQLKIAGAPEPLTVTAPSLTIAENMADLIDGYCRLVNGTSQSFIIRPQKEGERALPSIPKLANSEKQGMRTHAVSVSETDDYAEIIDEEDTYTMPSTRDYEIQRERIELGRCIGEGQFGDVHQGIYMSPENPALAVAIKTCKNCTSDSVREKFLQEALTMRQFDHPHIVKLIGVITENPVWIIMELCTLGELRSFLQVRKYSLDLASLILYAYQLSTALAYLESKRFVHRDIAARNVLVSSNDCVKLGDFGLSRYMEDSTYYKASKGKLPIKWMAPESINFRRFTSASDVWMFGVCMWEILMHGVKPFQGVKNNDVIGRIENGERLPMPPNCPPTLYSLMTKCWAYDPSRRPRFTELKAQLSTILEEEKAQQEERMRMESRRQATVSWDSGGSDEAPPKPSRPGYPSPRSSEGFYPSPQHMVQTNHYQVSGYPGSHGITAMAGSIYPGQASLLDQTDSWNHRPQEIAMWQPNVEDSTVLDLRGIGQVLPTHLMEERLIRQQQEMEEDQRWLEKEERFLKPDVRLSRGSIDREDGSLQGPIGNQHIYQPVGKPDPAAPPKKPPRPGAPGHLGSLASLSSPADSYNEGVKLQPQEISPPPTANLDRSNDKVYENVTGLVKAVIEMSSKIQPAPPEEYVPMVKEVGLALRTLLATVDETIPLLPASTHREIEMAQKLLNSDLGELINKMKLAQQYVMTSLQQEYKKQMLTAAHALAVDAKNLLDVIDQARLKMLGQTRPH

Sequence of Receptor tyrosine-protein kinase erbB-4 (Homo sapiens) (Q15303 whole entry): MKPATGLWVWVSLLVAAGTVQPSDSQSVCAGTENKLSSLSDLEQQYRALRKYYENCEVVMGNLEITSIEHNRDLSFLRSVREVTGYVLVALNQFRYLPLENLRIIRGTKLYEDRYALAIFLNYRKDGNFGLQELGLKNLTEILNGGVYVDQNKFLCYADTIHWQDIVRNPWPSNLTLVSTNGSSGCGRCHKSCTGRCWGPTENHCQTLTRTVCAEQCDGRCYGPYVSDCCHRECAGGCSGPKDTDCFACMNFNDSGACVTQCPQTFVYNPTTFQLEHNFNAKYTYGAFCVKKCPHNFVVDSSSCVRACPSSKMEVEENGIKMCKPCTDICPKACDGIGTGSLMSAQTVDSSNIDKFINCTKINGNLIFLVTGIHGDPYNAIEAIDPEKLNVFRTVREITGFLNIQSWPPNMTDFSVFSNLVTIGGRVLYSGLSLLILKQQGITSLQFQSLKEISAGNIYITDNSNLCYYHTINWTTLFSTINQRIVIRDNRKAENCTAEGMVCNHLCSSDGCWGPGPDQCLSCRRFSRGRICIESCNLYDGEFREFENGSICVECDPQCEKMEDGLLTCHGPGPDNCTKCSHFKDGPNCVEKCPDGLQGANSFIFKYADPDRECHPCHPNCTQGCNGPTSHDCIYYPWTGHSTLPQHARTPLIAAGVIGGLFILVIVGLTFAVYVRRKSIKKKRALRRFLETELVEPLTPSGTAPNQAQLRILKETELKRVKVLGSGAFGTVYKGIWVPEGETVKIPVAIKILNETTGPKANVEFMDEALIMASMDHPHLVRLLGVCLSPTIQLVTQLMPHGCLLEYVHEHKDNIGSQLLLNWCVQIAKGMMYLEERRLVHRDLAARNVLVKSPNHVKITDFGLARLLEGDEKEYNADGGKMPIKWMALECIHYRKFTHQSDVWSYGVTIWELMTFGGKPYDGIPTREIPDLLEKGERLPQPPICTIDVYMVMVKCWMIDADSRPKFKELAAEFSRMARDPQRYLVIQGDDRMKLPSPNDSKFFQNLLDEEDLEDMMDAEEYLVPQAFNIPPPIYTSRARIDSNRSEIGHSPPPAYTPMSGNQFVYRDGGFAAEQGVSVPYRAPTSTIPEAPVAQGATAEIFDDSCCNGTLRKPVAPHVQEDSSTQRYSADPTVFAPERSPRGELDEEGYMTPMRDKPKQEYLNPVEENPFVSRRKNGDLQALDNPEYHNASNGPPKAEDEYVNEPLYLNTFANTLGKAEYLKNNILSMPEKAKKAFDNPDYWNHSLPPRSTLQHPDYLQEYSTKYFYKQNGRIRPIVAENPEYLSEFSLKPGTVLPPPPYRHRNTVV
Sequence of Ephrin type-A receptor 7 (Homo sapiens) (Q15375 28-998 limits assumed): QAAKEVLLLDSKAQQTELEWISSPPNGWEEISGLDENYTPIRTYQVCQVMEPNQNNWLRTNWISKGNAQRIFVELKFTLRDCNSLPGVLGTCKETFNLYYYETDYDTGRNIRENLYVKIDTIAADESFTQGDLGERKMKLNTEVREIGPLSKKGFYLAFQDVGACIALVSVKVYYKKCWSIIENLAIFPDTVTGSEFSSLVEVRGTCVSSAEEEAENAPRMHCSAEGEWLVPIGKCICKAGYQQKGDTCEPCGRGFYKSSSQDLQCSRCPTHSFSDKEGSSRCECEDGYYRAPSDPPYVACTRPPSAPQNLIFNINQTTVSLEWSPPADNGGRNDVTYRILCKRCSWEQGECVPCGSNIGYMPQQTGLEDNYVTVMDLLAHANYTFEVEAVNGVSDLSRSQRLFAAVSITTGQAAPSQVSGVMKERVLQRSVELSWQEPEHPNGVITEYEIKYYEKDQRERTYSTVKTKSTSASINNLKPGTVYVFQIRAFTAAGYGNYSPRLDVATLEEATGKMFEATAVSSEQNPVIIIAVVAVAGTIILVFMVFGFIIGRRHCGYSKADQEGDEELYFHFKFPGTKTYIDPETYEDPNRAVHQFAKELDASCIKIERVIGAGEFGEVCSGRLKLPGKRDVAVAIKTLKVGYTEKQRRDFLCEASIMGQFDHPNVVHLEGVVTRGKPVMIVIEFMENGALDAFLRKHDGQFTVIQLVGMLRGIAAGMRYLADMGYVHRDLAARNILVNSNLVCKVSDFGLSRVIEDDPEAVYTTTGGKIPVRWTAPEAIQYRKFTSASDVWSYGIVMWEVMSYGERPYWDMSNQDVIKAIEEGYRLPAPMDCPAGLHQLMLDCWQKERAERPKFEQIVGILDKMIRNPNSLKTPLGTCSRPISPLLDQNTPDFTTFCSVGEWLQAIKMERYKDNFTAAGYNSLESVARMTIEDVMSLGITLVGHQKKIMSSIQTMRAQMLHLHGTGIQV
Sequence of Ephrin type-A receptor 4 (Homo sapiens) (P54764 whole entry): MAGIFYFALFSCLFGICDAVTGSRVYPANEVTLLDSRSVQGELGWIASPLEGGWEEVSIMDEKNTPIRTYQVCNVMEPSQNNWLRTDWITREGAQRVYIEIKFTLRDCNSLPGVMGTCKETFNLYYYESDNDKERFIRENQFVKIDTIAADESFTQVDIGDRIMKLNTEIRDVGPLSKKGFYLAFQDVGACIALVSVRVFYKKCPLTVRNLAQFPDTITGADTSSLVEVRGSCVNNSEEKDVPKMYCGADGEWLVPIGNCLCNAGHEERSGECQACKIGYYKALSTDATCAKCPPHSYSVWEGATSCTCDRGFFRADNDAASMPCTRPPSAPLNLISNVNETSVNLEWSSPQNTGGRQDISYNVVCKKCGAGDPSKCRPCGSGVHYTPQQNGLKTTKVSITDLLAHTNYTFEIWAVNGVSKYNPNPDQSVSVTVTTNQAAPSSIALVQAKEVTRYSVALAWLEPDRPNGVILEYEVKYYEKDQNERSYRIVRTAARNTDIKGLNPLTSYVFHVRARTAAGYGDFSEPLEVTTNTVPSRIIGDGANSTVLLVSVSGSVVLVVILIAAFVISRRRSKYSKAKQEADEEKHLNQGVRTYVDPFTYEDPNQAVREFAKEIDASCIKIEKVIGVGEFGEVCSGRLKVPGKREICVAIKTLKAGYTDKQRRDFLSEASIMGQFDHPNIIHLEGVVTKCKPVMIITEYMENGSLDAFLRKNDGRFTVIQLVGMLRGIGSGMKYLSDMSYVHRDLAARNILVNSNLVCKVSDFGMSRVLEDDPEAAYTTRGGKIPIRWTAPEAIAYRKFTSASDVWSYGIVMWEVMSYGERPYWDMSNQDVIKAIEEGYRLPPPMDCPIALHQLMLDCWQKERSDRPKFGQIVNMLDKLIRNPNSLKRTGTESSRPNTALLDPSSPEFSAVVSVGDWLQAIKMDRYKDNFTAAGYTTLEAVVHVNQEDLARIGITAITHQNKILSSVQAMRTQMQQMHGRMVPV

Question: How did the residual activity [1] turn out when `CN(C)S(=O)(=O)c1ccc2c(c1)/C(=C/c1cc3c([nH]1)CCCC3)C(=O)N2` was run?
Answer: 77%

Question: And the residual activity [2]?
Answer: 92%

Question: And the residual activity [3]?
Answer: 94%

Question: What about the residual activity [4] of the same compound?
Answer: 79%

Question: And the residual activity [5]?
Answer: 96%

Question: And the residual activity [6]?
Answer: 85%

Question: What about the residual activity [7] of the same compound?
Answer: 73%

Question: What about the residual activity [8] of the same compound?
Answer: 64%

Question: And the residual activity [9]?
Answer: 120% (inactive)

Question: What about the residual activity [10] of the same compound?
Answer: 94%

Question: And the residual activity [11]?
Answer: 70%

Question: What about the residual activity [12] of the same compound?
Answer: 69%

Question: And the residual activity [13]?
Answer: 88%

Question: And the residual activity [14]?
Answer: 82%

Question: What about the residual activity [15] of the same compound?
Answer: 21%
